{
  "source": "the supplement of paper PMC6555819",
  "data": [
    {"test_system": "LXRa:RXRa (NR concentration 270 nM, RXRa partner concentration 90 nM)", "assay": "PBM binding z-score (relative to random genomic background probes); higher = stronger binding; sequences stand for … in GC…GCGATTGACAGCGTAGAATGAAGG", "summary_of_the_method": "(§1)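 Binding z-scores take random background probes as their reference. They come from custom Agilent 4×180K protein-binding microarrays incubated 1 h with ligand-free nuclear receptor dimers, with antibodies against each partner (one per run) detecting binding. Scanned fluorescence was regression-normalized.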", "values": [
      {"sequence": "CTCCAAAGGTCGTGCTCAGGTGAGTATACCAAAC", "PBM binding z-score": 4.42},
      {"sequence": "TAGCCAAGGTCATGGGCCAGTATACCACGCGAAC", "PBM binding z-score": 5.41},
      {"sequence": "CGAACTACGTCAGAACAGGACAGTGAAGGATGAT", "PBM binding z-score": -0.582},
      {"sequence": "ATATGTTGGTTATCGGGTCATTCAGTTTGCGCAT", "PBM binding z-score": 2.42},
      {"sequence": "ACAGACAGGTTATGAAGGTAACTCAGGCTATCAT", "PBM binding z-score": 0.85},
      {"sequence": "CCGACTGGGGCAGAAAGGATACCATACCATCCGG", "PBM binding z-score": -0.88},
      {"sequence": "TCACGGAGGACACGAAAGGTCAGAGCTCGACATC", "PBM binding z-score": 4.14},
      {"sequence": "TGTCAAAGTTCAAAGGCAACGTAAGTATCCACAC", "PBM binding z-score": 6.1},
      {"sequence": "CCTCGCAGGCCAATCTGGGTCACTCAAGGCTTGA", "PBM binding z-score": 1.48},
      {"sequence": "GCGACTGGGGCATCAGCAGGTTACCATTACTTAA", "PBM binding z-score": -0.326},
      {"sequence": "TAGCCTAGGTCATGGGCCAGTATCCCACGCGAAC", "PBM binding z-score": 3.17},
      {"sequence": "TCATATAGGTAAAAGGTGAAATTCGGTGTGGTAA", "PBM binding z-score": 1.99},
      {"sequence": "CCTATTAGATGACCATAAGGGCAACCGAAGCTCG", "PBM binding z-score": 0.35},
      {"sequence": "AGAACGAGGGCACGCTGAGTTGGTAGCAGAGTAG", "PBM binding z-score": 0.402},
      {"sequence": "AGCACGAGGGCAATGAGTTGATAGCACGGGTGGC", "PBM binding z-score": 0.129},
      {"sequence": "CCGACTGGGGCATAAAGTTACCATAAGCCAGCCC", "PBM binding z-score": -0.54},
      {"sequence": "CGAACTAGGTCATCCAGGACAGTAAATACATTGA", "PBM binding z-score": 2.79},
      {"sequence": "ATCTCTAGGTGAAGATAGTTCAGTGAATGCAAAT", "PBM binding z-score": 1.02},
      {"sequence": "ACTATTAGTTGACTTGGGGCAACCGATACGACGC", "PBM binding z-score": 0.287},
      {"sequence": "TAGCTTAGGTCATTGGGCCAGTATAGTACGCATC", "PBM binding z-score": 4.02},
      {"sequence": "AGAATGCGGTTATTAAGATCAGGGAATTGCGGTC", "PBM binding z-score": -0.138},
      {"sequence": "TCTTGTAGATAAGCAGGTTAAGAAAGCTGGCCAA", "PBM binding z-score": 0.358},
      {"sequence": "GCATATAGGTAATACAAGGTGAAAGTTCGATTGT", "PBM binding z-score": 2.54},
      {"sequence": "GATACAGGGTCAAGGCCAGACTACGCGTATTGAT", "PBM binding z-score": 3.95},
      {"sequence": "TCGGCTAGGTCAGTTGGTCAGCTAACGAGCTGCC", "PBM binding z-score": 0.58},
      {"sequence": "AGTAAAAGTTCAGGACGAGGTAACGTAAAGCACG", "PBM binding z-score": 3.28},
      {"sequence": "AGAACGAGGGCAATGAGTTGATAACACGGGTGGC", "PBM binding z-score": 0.102},
      {"sequence": "TGAATGAGGTTATAAGCTCAGGGAACGTTGCAAA", "PBM binding z-score": 0.975},
      {"sequence": "TCTATTAGTTGATTAGGGCATCCGAAACAGCGGA", "PBM binding z-score": 0.731},
      {"sequence": "ATATGTAGGTTAAGGGTAATTCAGGTTGGTTCGC", "PBM binding z-score": 2.14},
      {"sequence": "CAAACTAGGTCACAGAGGTCAAATTCCGTGCGTA", "PBM binding z-score": 6.88},
      {"sequence": "CGAACGAGGGCATGAGTGGATAGCAAATGCCGAT", "PBM binding z-score": 0.334},
      {"sequence": "CCGAGTAGGTTATGGGGCATTCCGGCAACGGTGA", "PBM binding z-score": 0.227},
      {"sequence": "CGTCCCAGGTCATAGGAGGTCAGTGAAGACAGAT", "PBM binding z-score": 6.34},
      {"sequence": "TTACCAAGTTGAAGGTCGTTGATCCCTCTGTAGA", "PBM binding z-score": 2.28},
      {"sequence": "GCACCAAGGTGAATAGGTCGTTGATGAGTAGGCG", "PBM binding z-score": 0.592},
      {"sequence": "ATCGAAAGGTCGTGAGGTGAGTAGACAGAAAGGC", "PBM binding z-score": 4.15},
      {"sequence": "CGAACTAGGTGATCCAGGACAGTGAATACATTGA", "PBM binding z-score": -0.403},
      {"sequence": "TCTTGTAGATTAACAGGAGGTTAAGAAAGATCGA", "PBM binding z-score": 1.41},
      {"sequence": "AGAATGAGGTTATTAATATCAGGGAATTGCGGTC", "PBM binding z-score": 1.32}
    ]},
    {"test_system": "LXRa homodimer (NR concentration 270 nM)", "assay": "PBM binding z-score (relative to random genomic background probes); higher = stronger binding; sequences stand for … in GC…GCGATTGACAGCGTAGAATGAAGG", "summary_of_the_method": "as §1", "values": [
      {"sequence": "CTCCAAAGGTCGTGCTCAGGTGAGTATACCAAAC", "PBM binding z-score": 0.227},
      {"sequence": "TAGCCAAGGTCATGGGCCAGTATACCACGCGAAC", "PBM binding z-score": 0.809},
      {"sequence": "CGAACTACGTCAGAACAGGACAGTGAAGGATGAT", "PBM binding z-score": -0.294},
      {"sequence": "ATATGTTGGTTATCGGGTCATTCAGTTTGCGCAT", "PBM binding z-score": 1.49},
      {"sequence": "ACAGACAGGTTATGAAGGTAACTCAGGCTATCAT", "PBM binding z-score": 0.14},
      {"sequence": "CCGACTGGGGCAGAAAGGATACCATACCATCCGG", "PBM binding z-score": -0.438},
      {"sequence": "TCACGGAGGACACGAAAGGTCAGAGCTCGACATC", "PBM binding z-score": 3.14},
      {"sequence": "TGTCAAAGTTCAAAGGCAACGTAAGTATCCACAC", "PBM binding z-score": 4.08},
      {"sequence": "CCTCGCAGGCCAATCTGGGTCACTCAAGGCTTGA", "PBM binding z-score": -0.253},
      {"sequence": "GCGACTGGGGCATCAGCAGGTTACCATTACTTAA", "PBM binding z-score": -0.0382},
      {"sequence": "TAGCCTAGGTCATGGGCCAGTATCCCACGCGAAC", "PBM binding z-score": 0.378},
      {"sequence": "TCATATAGGTAAAAGGTGAAATTCGGTGTGGTAA", "PBM binding z-score": 0.471},
      {"sequence": "CCTATTAGATGACCATAAGGGCAACCGAAGCTCG", "PBM binding z-score": 0.303},
      {"sequence": "AGAACGAGGGCACGCTGAGTTGGTAGCAGAGTAG", "PBM binding z-score": -0.489},
      {"sequence": "AGCACGAGGGCAATGAGTTGATAGCACGGGTGGC", "PBM binding z-score": -0.673},
      {"sequence": "CCGACTGGGGCATAAAGTTACCATAAGCCAGCCC", "PBM binding z-score": -0.298},
      {"sequence": "CGAACTAGGTCATCCAGGACAGTAAATACATTGA", "PBM binding z-score": 0.899},
      {"sequence": "ATCTCTAGGTGAAGATAGTTCAGTGAATGCAAAT", "PBM binding z-score": 0.126},
      {"sequence": "ACTATTAGTTGACTTGGGGCAACCGATACGACGC", "PBM binding z-score": 0.238},
      {"sequence": "TAGCTTAGGTCATTGGGCCAGTATAGTACGCATC", "PBM binding z-score": 1.12},
      {"sequence": "AGAATGCGGTTATTAAGATCAGGGAATTGCGGTC", "PBM binding z-score": -0.259},
      {"sequence": "TCTTGTAGATAAGCAGGTTAAGAAAGCTGGCCAA", "PBM binding z-score": -0.156},
      {"sequence": "GCATATAGGTAATACAAGGTGAAAGTTCGATTGT", "PBM binding z-score": 0.814},
      {"sequence": "GATACAGGGTCAAGGCCAGACTACGCGTATTGAT", "PBM binding z-score": 0.21},
      {"sequence": "TCGGCTAGGTCAGTTGGTCAGCTAACGAGCTGCC", "PBM binding z-score": -0.132},
      {"sequence": "AGTAAAAGTTCAGGACGAGGTAACGTAAAGCACG", "PBM binding z-score": 1.42},
      {"sequence": "AGAACGAGGGCAATGAGTTGATAACACGGGTGGC", "PBM binding z-score": -0.716},
      {"sequence": "TGAATGAGGTTATAAGCTCAGGGAACGTTGCAAA", "PBM binding z-score": -0.535},
      {"sequence": "TCTATTAGTTGATTAGGGCATCCGAAACAGCGGA", "PBM binding z-score": 0.192},
      {"sequence": "ATATGTAGGTTAAGGGTAATTCAGGTTGGTTCGC", "PBM binding z-score": 1.04},
      {"sequence": "CAAACTAGGTCACAGAGGTCAAATTCCGTGCGTA", "PBM binding z-score": 8.33},
      {"sequence": "CGAACGAGGGCATGAGTGGATAGCAAATGCCGAT", "PBM binding z-score": -0.533},
      {"sequence": "CCGAGTAGGTTATGGGGCATTCCGGCAACGGTGA", "PBM binding z-score": -0.224},
      {"sequence": "CGTCCCAGGTCATAGGAGGTCAGTGAAGACAGAT", "PBM binding z-score": 4.26},
      {"sequence": "TTACCAAGTTGAAGGTCGTTGATCCCTCTGTAGA", "PBM binding z-score": 0.241},
      {"sequence": "GCACCAAGGTGAATAGGTCGTTGATGAGTAGGCG", "PBM binding z-score": -0.472},
      {"sequence": "ATCGAAAGGTCGTGAGGTGAGTAGACAGAAAGGC", "PBM binding z-score": 0.0462},
      {"sequence": "CGAACTAGGTGATCCAGGACAGTGAATACATTGA", "PBM binding z-score": -0.0294},
      {"sequence": "TCTTGTAGATTAACAGGAGGTTAAGAAAGATCGA", "PBM binding z-score": 0.483},
      {"sequence": "AGAATGAGGTTATTAATATCAGGGAATTGCGGTC", "PBM binding z-score": 0.394}
    ]}
  ]
}
